Drawing on PubChem BioAssay (NCATS), this text covers Potency for 40 compounds.

SMILES strings stand for the structures. Records with an inconclusive call do not appear. Entries that show only a call come without a potency. Activity calls are given as the source filed them. Calls come from the whole dose curve; as a rule, active = well fitted cell-killing curve with a large enough effect; inconclusive = small, poorly fitted or top-dose-only effect; inactive = flat fitted curve, though single readings scatter.

The nature of the assay: Cell Viability - LYMP2-009 (AID 968). Note: nearly all actives have a fitted effect of over 55% in size. The conditions noted are these: LYMP2-009 lymphoblastoid cell viability; series mostly up to 92.2 µM. The source says: NIH Chemical Genomics Center [NCGC]
NIH Molecular Libraries Screening Centers Network [MLSCN]
National Institutes of Environmental Health Sciences [NIEHS]
National Toxicology Program [NTP]
We have developed a 1536-well cell-based assay for quantitative high throughput screening (qHTS) against a number of cell lines to determine in vitro cytotoxicity of small molecules. This particular assay uses a human lymphoblastoid cell line (LYMP2-009) purchased from Coriell Institute for Medical Research.
NCGC Assay Protocol Summary:
The CellTiter-Glo luminescent cell viability assay (Promega) is a homogeneous method to measure the number of viable cells in culture. The end point readout of this assay is based on quantitation of intracellular ATP, an indicator of metabolic activity, using the luciferase reaction. Luciferase catalyzes the oxidation of beetle Luciferin to oxyluciferin and light in the presence of ATP. The luminescent signal is proportional to amount of ATP present.
Using the CellTiter-Glo luminescent cell viability assay, the amount of cellular ATP was measured in the lymphoblastoid cell line with complete culture medium following compound treatment for 24 hours. The assay was performed in opaque white Kalypsys 1536-well plates. In the screen, tetraoctylammonium bromide was used as positive control. Library compounds were measured for their ability to cause acute toxicity in the cell line, as reflected by a decrease in intracellular ATP levels, in a concentration-dependent manner. […] AC50 values were determined from concentration-response data modeled with the standard Hill equation.
qHTS protocol for CellTiter Glo lymphoblastoid cellular assay
[Step] [Parameter] [Value] [Description]
1. Reagent; 5 uL; 2500 lymphoblastoid cells/well
2. Time; 5 hr; 37 C incubation
4. Controls; 23 nL; Tetraoctylammonium bromide 6.4pM to 92 uM
5. Time; 24 hr; 37 C incubation
6. Reagent; 5 uL; CellTiter Glo reagent
7. Time; 30 min; Room Temperature
8. Detection; Luminescence; Viewlux plate reader
Keywords: cell viability, cytotoxicity, lymphoblastoid cell line, luminescence, NTPHTS, NTPHTS_NCGC, NIEHS, DSSTox, MLSMR, MLSCN, NIH Roadmap, qHTS, NCGC
Regarding `O=NO`, the Potency result was “inactive”.

As for `O[C@@H]([C@H](O)[C@@H](O)CBr)[C@@H](O)CBr`, the Potency result was “inactive”.

As for `Clc1cc(Cl)c(Cl)c(Cl)c1Cl`, the Potency entry was “inactive”.

Regarding `c1ccc2c(c1)c1cccc3ccc4cccc2c4c31`, the Potency entry is “inactive”.

`C=Cc1ccccc1Cl`: the Potency entry is “inactive”.

For `Nc1ccc(S(=O)(=O)O)cc1`, the Potency entry is “inactive”.

As for `CCO`, the Potency result is “inactive”.

Consider `Cc1cccc([N+](=O)[O-])c1C`, for which the Potency entry is “inactive”.

As for `C=C(C)C1CC=C(C)C(O)C1` (stereo not given), the Potency entry was “inactive”.

Regarding `CCCCC(CC)CN` (stereo not given), the Potency result was “inactive”.

For `c1ccc2c(c1)[nH]c1ccccc12`, the Potency result is “inactive”.

Turning to `CCCN(CCC)C(=O)SCC`, the Potency entry was “inactive”.

For `CCCCCCCCCCCCCC(=O)O`, the Potency entry was “inactive”.

As to `Cc1ccc([N+](=O)[O-])c(C)c1`, the Potency result is “inactive”.

In the case of `COc1c2ccoc2cc2oc(=O)ccc12`, the Potency entry is “inactive”.

As for `O=C(O)c1ccc(O)cc1O`, the Potency entry is “inactive”.

Consider `CCCCCCCCCCCCCCC1CO1` (stereo not given), for which the Potency result was “inactive”.

`Nc1ccc(Cl)cc1Cl`: the Potency result is “inactive”.

Turning to `CCO[Si](CCCN)(OCC)OCC`, the Potency result was “inactive”.

On to `O=C(O)CC(C(=O)O)C(CC(=O)O)C(=O)O` (stereo not given), for which the Potency entry is “inactive”.

Turning to `COCC(=O)O`, the Potency result was “inactive”.

For the compound `CCCCCCCCO`, the Potency result is “inactive”.

With `COC(=O)CCCCC(=O)OC`, the Potency result was “inactive”.

As to `O=[N+]([O-])c1cccc(Cl)c1Cl`, the Potency result is “inactive”.

For the compound `CCCCCCCCCCCC(=O)O`, the Potency result is “inactive”.

Turning to `C=CCOC(=O)c1ccccc1C(=O)OCC=C`, the Potency entry is “inactive”.

For `COC(=O)c1ccc(C=O)cc1`, the Potency entry is “inactive”.

As for `CC(C)=CCCC(C)CCO` (stereo not given), the Potency entry was “inactive”.

For the compound `COc1cc(/C=C/c2ccccc2)oc(=O)c1`, the Potency entry was “inactive”.

With `Cc1c(N=C=O)cccc1N=C=O`, the Potency result was “inactive”.

In the case of `C/C=C\c1ccc(OC)cc1`, the Potency entry is “inactive”.

`COc1ccc2nc(N)sc2c1`: the Potency entry was “inactive”.

Consider `CC1=CC(C)(C)Nc2ccccc21`, for which the Potency entry is “inactive”.

On to `OCCNCCO`, for which the Potency entry is “inactive”.

For `Cc1ccc([N+](=O)[O-])cc1N`, the Potency result was “inactive”.

On to `c1ccccc1`, for which the Potency entry was “inactive”.

In the case of `C1OCOCO1`, the Potency entry is “inactive”.

For `Clc1cc(Cl)c(Cl)cc1Cl`, the Potency result is “inactive”.

Regarding `ClCCCl`, the Potency entry is “inactive”.

Consider `CCC(O)OC(O)CC` (stereo not given), for which the Potency result is “inactive”.
